PubChem BioAssay (NCI)
The panel holds about 83,000 compounds, 20% with a hit somewhere; the sample as a whole holds those more often.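 Each cell line was grown in a 96-well plate and treated with one concentration of compound for 48 hours. Values below 10 were considered active.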 A number with no mark means an inactive call. The source made the active and inactive calls.

Columns and labels:
Assay in all cases: NCI-60 one-dose screen, 48 h (100 = growth as untreated, 0 = no growth, -100 = all killed)
Settings in all cases: 10 µM unless noted
SR leukemia = test system: SR leukemia
OVCAR-8 ovarian = test system: OVCAR-8 ovarian
OVCAR-5 ovarian = test system: OVCAR-5 ovarian
OVCAR-3 ovarian = test system: OVCAR-3 ovarian
HS 578T breast = test system: HS 578T breast
NCI/ADR-RES ovarian = test system: NCI/ADR-RES ovarian
OVCAR-4 ovarian = test system: OVCAR-4 ovarian
SK-OV-3 ovarian = test system: SK-OV-3 ovarian
IGROV1 ovarian = test system: IGROV1 ovarian
RPMI-8226 leukemia = test system: RPMI-8226 leukemia

| Structure (SMILES) | growth (SR leukemia) | growth (OVCAR-8 ovarian) | growth (OVCAR-5 ovarian) | growth (OVCAR-3 ovarian) | growth (HS 578T breast) | growth (NCI/ADR-RES ovarian) | growth (OVCAR-4 ovarian) [%] | growth (SK-OV-3 ovarian) | growth (IGROV1 ovarian) | growth (RPMI-8226 leukemia) |
| --- | --- | --- | --- | --- | --- | --- | --- | --- | --- | --- |
| O=C(Oc1cccc2ccccc12)c1ccccc1C(=O)c1ccccc1 | 3.67% (active) | 91.7% | 102% | 65.6% | 93.5% | 90.4% | – | – | – | – |
| Nc1ccc2c(c1)C(=O)c1cc(Cl)c(Cl)cc1-2 | 82% | 92.3% | 95.9% | 110% | 105% | 97.3% | 89.9 | 97.9% | – | – |
| O=C1NC(=O)/C(=C/c2ccc(Cl)cc2Cl)N1 | 93% | 101% | 106% | 105% | – | 106% | 97.4 | 98.9% | 106% | – |
| O=C(Oc1ccccc1)C(Br)C(Br)c1ccccc1 (stereo not given) | -23.6% (active) | 103% | 102% | -47% (active) | 85.9% | 113% | – | 114% | – | – |
| c1ccc(-c2oc(-c3ccccc3)c3ccccc23)cc1 | 56.8% | 102% | 112% | 124% | 97.7% | 96.5% | – | 116% | 109% | – |
| CCOC(=O)C1C(=O)NC(C(=O)OCC)(C(=O)OCC)C1CC (stereo not given) | 107% | 108% | 105% | 125% | 129% | 113% | 110 | 112% | – | – |
| CC[C@@H](C)/C=C(C)/C=C/C(=O)c1c(O)c(-c2ccc(O)cc2)cn(OC2CC(=O)CCC(C)OC(=O)CC2O)c1=O (stereo not given in full) | 7.95% (active) | 17.5% | 53.8% | 18.7% | 35.1% | 5.21% (active) | – | – | 4.73% (active) | – |
| CCOC(=O)CNC(=O)C1(NC(=O)CNC(=O)OCc2ccccc2)CCCC1 | 103% | 107% | 95.1% | 142% | 125% | 105% | 106 | 104% | – | – |
| CN1CCN(CCCCCN=c2cc3c(=O)n(CCCCCN4CCN(C)CC4)c(=O)c4c(NCCCCCN5CCN(C)CC5)cc5c(O)n(CCCCCN6CCN(C)CC6)c(=O)c2c5c4-3)CC1 | 1.43% (active) | 12.6% | -9.79% (active) | 3.82% (active) | -2.4% (active) | 110% | – | -29.6% (active) | -0.0469% (active) | – |
| O=C(CC1Sc2ccccc2NC1=O)NNc1cccc(Cl)c1Cl (stereo not given) | 61% | 82.7% | 80.6% | 81.7% | – | 96.7% | 88.1 | 70.2% | 82.1% | – |
| O=C1NC(=S)S/C1=C\c1cc(Br)ccc1O | 95.7% | 103% | 91.6% | 103% | – | 102% | 115 | 91.3% | 110% | – |
| NC(=O)NC1(C(=O)O)CCCC1 | 91.8% | 106% | 98.5% | 115% | – | 111% | – | 109% | 119% | – |
| COC(=O)Nc1ccc2ccc3c(NC(=O)OC)ccc4ccc1c2c43 (tested in a mixture with another compound) | 24.1% | 66.5% | 76.2% | 70.5% | – | 36.6% | 87.9 | 72% | – | – |
| O=C1NC(=O)/C(=C\c2ccco2)S1 | 113% | 105% | 95.9% | 106% | – | 103% | – | 97.1% | 114% | – |
| CN(C)CCC(=O)Nc1ccc(-n2cc(-c3cccc(NC(=S)Nc4cccc(-c5cn(-c6ccc(NC(=O)CCN(C)C)cc6)nn5)c4)c3)nn2)cc1 | 25.9% | 97.3% | 113% | 94.6% | 137% | 113% | – | 115% | 85.5% | – |
| O=C(c1ccccc1)C(CN1CCCCC1)c1ccccc1 (stereo not given) | -3.65% (active) | 15.6% | 32.5% | 14.9% | – | 12.6% | 39.7 | 107% | 56% | – |

| Structure (SMILES) | growth (SR leukemia) | growth (OVCAR-8 ovarian) | growth (OVCAR-5 ovarian) | growth (OVCAR-3 ovarian) | growth (HS 578T breast) | growth (NCI/ADR-RES ovarian) | growth (OVCAR-4 ovarian) [%] | growth (SK-OV-3 ovarian) | growth (IGROV1 ovarian) | growth (RPMI-8226 leukemia) |
| --- | --- | --- | --- | --- | --- | --- | --- | --- | --- | --- |
| COc1c(O)cc2c(c1CC=C(C)C)OC(=O)c1c(cc(O)c(CC=C(C)C)c1O)O2 | -21.4% (active) | 42.4% | 72% | 34.2% | – | -13.7% (active) | 43.8 | 86.7% | – | – |
| CCCCCN1C(=O)CCC1=O | 107% | 94.4% | 98.2% | 103% | – | 102% | 114 | 110% | 110% | – |
| CN(C)CCCN=c1cc2c(=O)n(CCCN(C)C)c(=O)c3c(NCCCN(C)C)cc4c(O)n(CCCN(C)C)c(=O)c1c4c3-2 | 6.3% (active) | 5.35% (active) | 0.732% (active) | -39.1% (active) | -11.2% (active) | 52.2% | – | -4.23% (active) | -24.6% (active) | – |
| CC[C@@H](C)/C=C(C)/C=C/C(O)=C1\C(=O)N[C@@H](Cc2ccc(OC(=O)[C@@](OC)(c3ccccc3)C(F)(F)F)cc2)C1=O | 62.6% | 103% | 120% | 67.8% | 67.8% | 49.6% | – | 112% | – | – |
| Nc1nc2c(nnn2Cc2ccc(Cl)c(Cl)c2)c(=O)[nH]1 | 92% | 98.5% | 95.5% | 106% | – | 105% | 112 | 97.4% | 100% | – |
| O=C(O)c1ccc2cccnc2c1O | 5.47% (active) | 13.6% | 24.2% | 1.49% (active) | – | -1.54% (active) | 17.7 | -10.7% (active) | 5.01% (active) | – |
| CC1CN(CC(O)c2ccc(Br)cc2)CCO1 (stereo not given) | 92.3% | 96.2% | 103% | 107% | – | 108% | – | 112% | 109% | – |
| C[C@]12CC[C@H](O)CC1=CC[C@@H]1[C@@H]2CC[C@]2(C)C(c3cccnc3)=CC[C@@H]12 | 0.438% (active) | – | 92.3% | 56.1% | 13.6% | 49.9% | 49.7 | 87.8% | 43.5% | – |
| CC(C)Cn1cnc2c(NCn3nc(-c4cc(Cl)cc(Cl)c4Cl)n(/N=C/c4ccc(Cl)cc4)c3=S)nc3ccccc3c21 | – | 72.4% | 92.1% | 98% | 94% | 56.3% | 71.1 | 110% | 4.11% (active) | 44.3% |
| COc1cccc(/C=N\NC(=O)c2ccncc2)c1O | 21% | – | 67% | 13.6% | – | 25.3% | 31.7 | 56.8% | – | – |
| COc1cc(/C=C/C(=O)CC(=O)/C=C/c2ccc(OC(=O)CCNC34CC5CC(CC(C5)C3)C4)c(OC)c2)ccc1OC(=O)CCNC12CC3CC(CC(C3)C1)C2 | – | 14.7% | 51.8% | -7.82% (active) | 19.3% | 78.4% | 65.3 | 63.8% | 6.65% (active) | -30.4% (active) |
| O=C1Nc2ccc(Cl)cc2[C@@](C#CC2CC2)(C(F)(F)F)O1 | – | 91.3% | 91.1% | 101% | 99.2% | 99.1% | 89.1 | 110% | -10.5% (active) | 92.2% |
| COP(=O)(OC)C(c1ccccc1)(c1ccccc1)c1ccccc1 | – | 94.6% | 101% | 86.7% | 94.5% | 95.9% | 93.2 | 108% | -9.3% (active) | 87.5% |
| FC(F)(F)c1cc(-c2nnc3n2N=C(N2CCCC2)CS3)cc(C(F)(F)F)c1 | – | 74.4% | 106% | 53.6% | 46.8% | 80.2% | 102 | 21% | 87% | 95% |
| C=C1CCC2C3(C)COC(c4ccccc4)OC3CCC2(C)C1C/C=C1/C(=O)OCC1OC(C)=O (stereo not given) | 78.2% | – | 120% | 100% | – | 61.3% | 82.3 | 131% | 86.8% | – |
